MbtI inh: MbtI salicylate synthase inhibitors, primary screen, biochemical, fluorescence intensity; P9WFX0; purified MbtI enzyme, fluorescence intensity read-out; inhibition, % (no concentration beside the values); 0.89% of 100,000 active; in the data active = inhibition mostly above about 56%, no sharp cut-off; inactive = mostly below about 77%
PV pol inh: poliovirus RdRp elongation inhibitors, primary screen, biochemical, fluorescence polarization, total intensity; Genome polyprotein (Poliovirus type 1 (strain Mahoney)), P03300; poliovirus polymerase elongation; hits give low values; % elongation, % (compound at 16.7 µg/mL); 0.66% of 150,000 active; AID 588519, 2011; in the data active = % elongation below about 90%
AID504770: growth inhibition of E. coli YBA685, primary screen, V. cholerae RctB inhibitors; z-score (concentration not given with the values); AID 504770, 2011; E. coli YBA685 rctB-dependent plasmid, OD600 growth, 3 h; hits give low values; 0.27% of 130,000 active; in the data active = z-score below about -2, passing the limit was not always enough
MenB inh: M. tuberculosis MenB inhibitors, primary screen, biochemical, absorbance; MenB enzyme assay, absorbance read-out; inhibition, % (concentration not given with the values); 0.43% of 100,000 active; AID 540299, 2011; in the data active = inhibition above about 21%, passing the limit was not always enough
Target sequence (P9WNP5 whole entry, looked up): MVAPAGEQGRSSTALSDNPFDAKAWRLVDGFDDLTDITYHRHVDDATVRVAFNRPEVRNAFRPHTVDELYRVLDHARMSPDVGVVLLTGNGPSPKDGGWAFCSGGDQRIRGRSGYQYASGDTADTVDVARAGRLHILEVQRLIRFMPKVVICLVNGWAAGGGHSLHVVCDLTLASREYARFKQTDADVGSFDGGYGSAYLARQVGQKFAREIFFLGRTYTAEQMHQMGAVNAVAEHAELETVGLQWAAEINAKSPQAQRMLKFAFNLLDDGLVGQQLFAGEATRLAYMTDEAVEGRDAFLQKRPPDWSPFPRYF
Of the large screens only hits and unclear results are named; the others gave an inactive call; ! = repeats disagree. In the library only some 1.4% were active in any assay of this set; here they are far more common.

CN(C)C(=S)SCC(=O)N1N=C(c2ccc(Cl)cc2)CC1c1ccco1 (stereo not given)	none
COc1ccc(C(=O)c2nc3ccccc3n2C(C)C)cc1OC	AID504770 -4.6
CCc1ccc(-n2c(=S)sc3c(=O)n(-c4ccccc4)c(SCC#N)nc32)cc1	none
Cc1cccc2nc(-c3cc4ccccc4s3)oc(=O)c12	none (no result: MbtI inh, PV pol inh, MenB inh)
Fc1c(F)c(Oc2ccccc2)c(F)c(F)c1Oc1ccccc1	MenB inh 26.6
O=C(O)CSC1=NC2CCCCC2N1 (stereo not given)	MenB inh 33
S=C=NCCc1ccccc1	MbtI inh 65, PV pol inh 89
COc1ccc2c(c1)C(C(C#N)C#N)c1c(nc(N)c(C#N)c1N)O2 (stereo not given)	AID504770 -3
O=C(C1CCCCC1)N1CCCCCCC1	none
COc1ccc2nc(C(=O)O)sc2c1	PV pol inh 86 (no result: MbtI inh)
C=CCN1C(=O)/C(=C\c2ccc(N(CC)CC)cc2)C(=O)NC1=S	MbtI inh 79
CCn1nc(C)cc1-c1nnc(SCC(=O)c2ccccc2)n1-c1ccccc1	none (no result: MbtI inh, PV pol inh, MenB inh)
COC(=O)c1ccc(OC(=O)/C=C/c2cccn2C)cc1	none
O=C(O)c1cn(C2CC2)c2cc(N3CCNCC3)c(F)cc2c1=O	AID504770 -3.4
Cc1cc(N2Cc3ccccc3C2)ccc1/C=C1/C(=O)NC(=O)N(C2CCCCC2)C1=O	none
N#Cc1cccc(C(c2nnnn2Cc2ccccc2)N2CCCC2)c1 (stereo not given)	MenB inh 29
Cc1ccc(N2NC(=O)CC2=O)cc1C	none (no result: MbtI inh)
C=CCn1c(NC)nc2c1c(=O)[nH]c(=O)n2C	none
O=c1[nH]nc(SCc2ccccc2)c(=O)[nH]1	none (no result: PV pol inh, MenB inh)
CC(C)(C)C(=O)Nc1ccc2c(c1)OCO2	none (no result: MenB inh)
CC(=O)Nc1nc(-c2ccccc2)[n+](-c2ccccc2)s1	none (no result: MbtI inh, PV pol inh, MenB inh)
N#Cc1cc2c(cc1C#N)N1CCCc3cccc(c31)O2	none
C=CCN1C(=O)/C(=C\c2ccc(OC)cc2)C(=O)NC1=S	MbtI inh 95
CC(C)(C)OC(=O)Nc1cccc(C(=O)O)c1	none
CCOCCCNc1ncnc2sccc12	PV pol inh 83
CC(Oc1ccc(F)cc1)c1n[nH]c(=S)o1 (stereo not given)	none
Brc1ccc(CNc2ccc3cn[nH]c3c2)s1	PV pol inh 58
Cc1ccc(S(=O)(=O)NC(=O)c2ccc(Cl)nc2Cl)cc1	PV pol inh 62 (no result: MenB inh)
O=C1CSc2ccccc2N1Cc1n[nH]c(=S)n1Cc1ccccc1	MbtI inh 56
Cc1c(Cl)cccc1NC(=O)NCC(C)C	none
CS(=O)(=O)c1nc(-c2ccc(Cl)cc2)n[nH]1	none (no result: MbtI inh)
CCc1c(C)[nH][n+]2cnn(Cc3ccc(Cl)cc3)c2c1=O	none
S=c1[nH]nc(-c2ccccc2)n1-c1ccccc1	none
O=S(=O)(c1ccc(N2CCC(CNc3nc4ccccc4s3)CC2)cc1)N1CCOCC1	MenB inh 39
O=C1C=CC(=O)N1c1ccccc1Sc1ccccc1	MbtI inh 99 (no result: MenB inh)
CC(C)Cc1ccc(CC(=O)O)cc1	PV pol inh 80.0
Cc1cc(C)n(C(C)CNC(=O)c2ccccc2)n1 (stereo not given)	none
COc1ccccc1N1CCN(C(=O)c2nc(-c3ccc(C)cc3)n3c2CCCCC3)CC1	none (no result: MbtI inh, AID504770, MenB inh)
C=CCn1c(C)cc(C(=O)CSC2=Nc3ccccc3C3CC=NN23)c1C (stereo not given)	MenB inh 55.2
O=C1CC(=O)c2ccc3c4c(ccc1c24)C(=O)CC3=O	MbtI inh 92.8
NC(=O)CSc1nnc(-c2ccc(Cl)cc2Cl)n1C1CCCCC1	none (no result: MenB inh)
CCn1c(=S)sc2nc(C)sc21	MbtI inh 101.0
COc1ccc(S(=O)(=O)Nc2ccc(O)c(Sc3ncn[nH]3)c2)cc1	none
CCCCCc1ccc(C(=O)CCN(C)C)cc1	MbtI inh 73.0
O=S(=O)(NCc1ccc2c(c1)OCO2)c1ccc(N2CCOCC2)nc1	none
O=C(Oc1c(Cl)cc(Cl)c2cccnc12)c1ccco1	AID504770 -3.4
CCOCCCNC(=O)CCC(=O)NNc1nc2ccccc2c2nc(C)nn12	PV pol inh 36.0 (no result: MbtI inh, AID504770, MenB inh)
CC(C)C(=O)Nc1ccc2nc(SCC(=O)N3CCc4ccccc43)sc2c1	PV pol inh 83 (no result: MbtI inh, AID504770, MenB inh)
c1cnc2cc(CNCc3ccc4c(c3)OCO4)ccc2n1	none
CCSc1ccccc1C(=O)NCCCn1ccnc1	MenB inh 40
O=CNc1ccc(OC(=O)c2cncc(Br)c2)cc1	PV pol inh 78
CC(C)CNC(=O)c1cccc(S(=O)(=O)N2CCCCC2)c1	AID504770 -4.8 (no result: MenB inh)
CCN(Cc1ccccc1)C(c1ccccn1)c1nnnn1C1CCCCC1 (stereo not given)	MenB inh 34.3
COc1cc(Cl)c(NS(=O)(=O)c2ccc(-c3cnc(C4CC4)o3)cc2)c(OC)c1	PV pol inh 87 (no result: MbtI inh, AID504770, MenB inh)
COc1ccc(NC(=O)CSc2nnc(N)s2)cc1	none (no result: MbtI inh, AID504770, MenB inh)
CCCCNC(=O)CCC(=O)NNc1nc2ccccc2c2nc(C)nn12	PV pol inh 81.0 (no result: MbtI inh, AID504770, MenB inh)
O=C(O)CC(NS(=O)(=O)c1cccs1)c1ccccc1 (stereo not given)	none
Cc1nn(-c2ccccc2)c(N2CCCC2)c1C=Nc1ccc2c(c1)OCO2	none
CC(=O)Nc1cccc(NC(=O)C2CCCN2C(=O)Nc2ccccc2Cl)c1 (stereo not given)	none
Nc1nc(N)c2[nH]c(-c3ccccc3)nc2n1	PV pol inh 68.0
Clc1ccc(Cn2nnc3ccccc32)cc1Cl	none
N#C/C(=C\C=C\c1ccco1)C(N)=S	PV pol inh 84.0
COc1ccccc1Nc1nc(Nc2cccc(C(F)(F)F)c2)nc(N2CCOCC2)n1	none
COc1ccccc1CC(=O)Nc1cccc(C)n1	MenB inh 39.8
CN1C(=O)C(C#N)=C(N)C12CCCC2	none
CSc1ccc(CCNC(=O)CCc2c(C)nc3c4cccnc4nn3c2C)cc1	PV pol inh 14 (no result: MbtI inh, AID504770, MenB inh)
Cc1ccc2nc(-c3ccc(NS(C)(=O)=O)cc3)sc2c1	none
Cc1ccc(S(=O)(=O)N2CCCCC2C(=O)NC(C)c2ccc3c(c2)OCCO3)cc1 (stereo not given)	AID504770 -2.1
COc1nc(C)cc(C)c1C(=O)O	none (no result: MbtI inh, PV pol inh, MenB inh)
Nc1nnc(CCCn2c(=O)oc3ccccc32)s1	PV pol inh 86.0 (no result: MbtI inh)
CC(=O)Nc1ccc(S(=O)(=O)N=S(C)(C)=O)cc1	none
CS(=O)(=O)c1ccc(NC(=O)Cc2n[nH]c(=O)c3ccccc23)cc1	none
CCOc1ccccc1NC(=O)c1ccc(C(=O)Nc2ccccc2OCC)cc1	none (no result: MbtI inh, AID504770, MenB inh)
CC(=O)OCC(=O)Nc1ccccc1	PV pol inh 3.0
CN(C)c1ccc(C(=O)N=c2sc3cc(Cl)ccc3n2C)cc1	none (no result: MbtI inh, PV pol inh, MenB inh)
NCCSc1n[nH]c(=O)[nH]c1=O	none
CCOc1ccc(NC(=O)CC(=O)Nc2ccc(OCC)cc2)cc1	none

Screening results: PubChem, ICCB-Longwood Screening Facility, Harvard Medical School
